The sample as a whole holds a higher share of hits than the screen did.
Methyltransferases: Primary Screen for Target Class Profiling of Small Molecule Inhibitors of Methyltransferases; purified enzyme, MTase-Glo SAH luminescence; stronger effect = lower value; calls only at 40 µM; hit rate 3.9% among 25,000; AID 1745853, 2022; call rule not given here
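Each enzyme was assayed with SAM and its substrate. SAH formation detected by MTase-Glo luminescence; single-point 40 uM screen[…].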
* hit, by the source's call; i = inactive; + = active, no number; ! = a repeat was not active. On the % scale 0 is the no-effect control and ±100 the full control effect.

SMILES	Methyltransferases
CCCn1c(=O)c2ccc(C(=O)NC(C)CC)cc2n2c(=O)n(Cc3ccccc3C)nc12 (stereo not drawn)	i
COc1ccc(Cn2c(=O)c3ccccc3n3c(-c4ccc(Cl)cc4)nnc23)cc1	i
COc1ccccc1CNC(=O)C1(C)Cn2nc(-c3ccccc3)cc2C(=O)N1c1cccc(C)c1C (stereo not drawn)	i
CCCn1c(=O)c2ccccc2n2c(=O)n(CC(=O)NCc3ccc(OC)cc3)nc12	i
C=C(C)C(=O)OC1CC2(C)OC(=CC2=O)C(=C)CC2OC(=O)C(COC)C12 (stereo not drawn)	+
Cc1cc2c(cc3n2CC(C)(C(=O)NC2CCCCC2)N(Cc2cccs2)C3=O)o1 (stereo not drawn)	i
O=C1CN(Cc2cccc(Cl)c2)S(=O)(=O)c2ccccc2N1Cc1cccc(F)c1	i
CC1=CCC2C(C)(C)CCCC2(C)C1CC12OC1C(O)C(CO)=CC2O (stereo not drawn)	i
COc1cccc2c1OCC(NS(=O)(=O)c1ccc(Cl)cc1)C2 (stereo not drawn)	i
Cc1ccc(Cn2c(=O)c3ccccc3n3c(=O)n(CC(=O)Nc4cc(C)cc(C)c4)nc23)cc1	i
CCc1ccc(CN2C(=O)c3c(C(=O)OC)ncn3CC2(C)C(=O)NC2CCCC2)cc1 (stereo not drawn)	i
CCCn1c(=O)c2ccc(C(=O)NC(C)C)cc2n2c(SCC(=O)NC(C)C)nnc12	i
CCc1ccc(CNC(=O)C(C)n2ccc3cc(S(=O)(=O)N4CCCC4)ccc32)cc1 (stereo not drawn)	i
CCCn1nc(CNC(=O)Cc2cccc(F)c2)c2ccccc21	i
CCCn1c(=O)c2ccc(C(=O)NC3CCCCC3)cc2n2c(=O)n(C)nc12	i
CC1(C(=O)NC2CCCCCCC2)Cn2c(ccc2-c2ccco2)C(=O)N1CCc1ccco1 (stereo not drawn)	i
CC1(O)CC(O)C2C(C(=O)O)=COC(OC3OC(CO)C(O)C(O)C3OC(=O)/C=C/c3ccc(O)cc3)C21 (stereo not drawn)	i
COc1cccc(S(=O)(=O)N2CC3CN(C)CC(C2)O3)c1	i
CC(C)n1c(=O)c2ccc(C(=O)NC3CCCC3)cc2n2c(=O)n(Cc3ccccc3Cl)nc12	i
CC(C)OCCCn1c(=O)c2cc(Cl)ccc2n2c(SCc3ccccc3)nnc12	i
O=C(NCCCc1ccccc1)c1ccc2c(=O)nc3c(-c4ccccc4)n[nH]n3c2c1	i
Cc1cccc(CNC(=O)Cn2ccc3cc(S(=O)(=O)N4CCCCC4)ccc32)c1	i
CCc1ccc(NC(=O)c2cc3n(n2)CC(C)(C(=O)NC2CCCCCC2)N(C)C3=O)cc1 (stereo not drawn)	i
CN1C(=O)c2cc(C(=O)Nc3ccc(F)cc3F)nn2CC1(C)C(=O)NC1CCCCCC1 (stereo not drawn)	i
CCN(CCCNC(=O)CCCc1nnc2n3nc(C)nc3c3ccccc3n12)c1cccc(C)c1	i
SMILES	Methyltransferases
CCCCCc1ccc(/C=C/C(=O)Nc2cc(Cl)ccc2C(=O)O)cc1	+
COc1ccc(CCN2C(=O)c3nc4ccccc4n3CC2(C)C(=O)NC2CCCCC2)cc1OC (stereo not drawn)	i
COCCCN1C(=O)c2cc3occc3n2CC1(C)C(=O)NC1CCCCCC1 (stereo not drawn)	i
O=C(NCCCc1ccccc1)C1CN(C2CCCC2)C(=O)N1 (stereo not drawn)	i
Cn1c(=O)c2ccc(C(=O)NC3CCCCC3)cc2n2c(=O)n(Cc3ccc(Cl)cc3)nc12	i
CC1(C(=O)NC2CCCCCC2)Cc2ccccc2C(=O)N1Cc1ccccc1Cl (stereo not drawn)	i
CCc1ccc(CNC(=O)c2ncn3c2C(=O)N(C2CC2)C(C)(C(=O)NCc2ccccc2Cl)C3)cc1 (stereo not drawn)	i
CC(C)C1c2cccn2-c2sc3c(c2CN1C(=O)NCc1ccccc1)CCCC3 (stereo not drawn)	i
CCN1C(=O)c2cc3ccccc3n2CC1(C)C(=O)NCC(=O)NCc1ccc(OC)cc1 (stereo not drawn)	i
COc1ccccc1CN1C(=O)c2c(NC(C)=O)c3ccccc3n2CC1(C)C(=O)NCCC(C)C (stereo not drawn)	i
CCN1C(=O)c2cc3ccccc3n2CC1(C)C(=O)NCC(=O)NCc1cccc(F)c1 (stereo not drawn)	i
CC(=O)Nc1ccc(CN2CCC3(C2)C(=O)N(C)c2ccccc23)cc1 (stereo not drawn)	i
CCC(=C(c1ccc(OCCN2CCCC2)cc1)c1ccc(OCCN2CCCC2)cc1)c1ccccc1	+
CCCC1c2ccc(C)n2CCN1C(=O)Nc1cc(Cl)ccc1C(=O)OC (stereo not drawn)	i
CCC(C)NC(=O)c1ccc2c(=O)n(C)c3nn(CC(=O)NC4CCCC4)c(=O)n3c2c1 (stereo not drawn)	i
Cc1coc2c1C(=O)C(=O)c1c-2ccc2c(C)cccc12	i
Cc1ccc(CN2C(=O)c3cc4sccc4n3CC2(C)C(=O)NC2CCCCCCC2)cc1 (stereo not drawn)	i
CCCN1C(=O)c2cc(C(=O)NCCCOC(C)C)nn2CC1(C)C(=O)NC1CCCC1 (stereo not drawn)	i
Cc1cc(Nc2nc(N[C@@H](C)c3ccc(F)cc3)c(C#N)cc2F)n[nH]1	+!
COc1ccc(-c2cc3n(n2)CC(C)(C(=O)NCc2ccccc2OC)N(c2ccc(C)cc2)C3=O)cc1 (stereo not drawn)	i
CC1(C(=O)NC2CCCCCC2)Cn2c(ccc2-c2ccccc2)C(=O)N1Cc1ccccc1 (stereo not drawn)	i
O=C(NC1CCCC1)c1ccc(OC2CCN(CCCC(F)(F)F)CC2)c(Cl)c1	i
O=S(=O)(NCCn1c(-c2ccc(F)cc2)nc2ccccc21)c1ccc(Br)cc1	i
CN1C(=O)c2cc(C(=O)NCCCN3CCOCC3)nn2CC1(C)C(=O)NCc1ccccc1 (stereo not drawn)	i
COc1cccc(C(=O)Cn2nc3n(Cc4ccc(F)cc4)c(=O)c4ccccc4n3c2=O)c1	i
SMILES	Methyltransferases
O=C(O)CC(CCc1ccccc1)OC1OC(CO)C(O)C(O)C1O (stereo not drawn)	+
CC1=CC(=O)[C@H]2C(C)(C)CCC[C@]2(C)[C@@]1(O)CO	i
COc1cc(C(=O)OC[C@H]2O[C@@H](Oc3ccccc3/C=C/C(=O)O)[C@H](O)[C@@H](O)[C@@H]2O)cc(OC)c1OC	+
COc1cnc(-c2ccc(Cn3c(CC(C)(C)C(=O)O)c(SC(C)(C)C)c4cc(OC[C@@H]5Cc6ccccc6N5C(C)=O)ccc43)cc2)nc1	+
O=C(Nc1ccccc1-c1cn2c(CN3CCNCC3)csc2n1)c1cnc2ccccc2n1	+!
CC(C)c1ccc(CNC(=O)c2ccc3c(=O)nc4c(-c5ccccc5)n[nH]n4c3c2)cc1	i
Nc1ncnc2c1c(-c1ccc(Oc3ccccc3)cc1)nn2[C@@H]1CCCNC1	+
O=S(=O)(c1cccc(-c2nc(-c3ccccc3)no2)c1)N1CCCc2ccccc21	i
Cc1nc(CN(C)c2ncnc3ccc(-c4ccc5c(c4)OCO5)cc23)cs1	+
Cc1ccc(Cn2c(=O)c3ccc(C(=O)NC(C)C)cc3n3c(=O)n(CC(N)=O)nc23)cc1	i
COc1cc(OC)cc(C(=O)Nc2ccc(Cl)c(-c3nc4ccc(N(C)C)cc4[nH]3)c2)c1	+
Cc1cccc(N2CCN(C(=O)c3ccc4c(=O)[nH]c5c(C(=O)NC(C)C)sc(=S)n5c4c3)CC2)c1C	+

Assay outcomes: PubChem BioAssay, National Center for Advancing Translational Sciences (NCATS)
